Molecules are shown by their SMILES. Out of some 2,200 compounds screened, about 480 (22%) were called active. No rule for the calls is given here. Only a sample is shown. Results with a measured potency or affinity are listed apart.

Here are results for 114 compounds from PubChem BioAssay AID1981 (Southern Research Specialized Biocontainment Screening …, 2009).

The nature of this assay: S. Typhimurium GFP fluorescence dose response in modified counterscreen for PhoP regulon inhibitor project (AID 1981). Particulars: 4 h; series mostly up to 150 µM.
Consider `Nc1nnc(SCCOc2ccc(Br)cc2)s1`, for which the outcome was inactive.
Take `c1ccc(-c2cnn3nnnc3n2)cc1`: the compound was called inactive.
On to `CC(C)CNC(=S)NC1CCCC1`, for which the call was inactive.
Next, `Cc1cc(/C=N/n2cnnc2)c(C)n1-c1ccc(OCc2ccc(F)cc2)cc1`: “inactive”.
On to `COc1ccc(/C=C/c2nc3ccccc3n2Cc2ccccc2OC)cc1`, for which the compound was classed as inactive.
With `COc1cccc(-n2c(N)c(C(=O)Nc3c(C)n(C)n(-c4ccccc4)c3=O)c3nc4ccccc4nc32)c1` the entry was “inactive”.
With `COc1cccc(NC(=S)N/N=C2\CC(C)(C)Oc3ccc(O)cc32)c1`, the result was inactive.
With `CCc1cc2c(NCCC(=O)O)nc(C)nc2s1`, the compound was called inactive.
As to `CN1c2ccccc2C(O)=C(C(=O)Nc2ccccc2)S1(=O)=O`, the outcome was inactive.
For the compound `O=C(Nc1cccc2ccccc12)c1ccc(Cn2cc(Cl)cn2)cc1`, the call was inactive.
Consider `Cc1cc(C)n(-c2nc(NCCN(C)C)c3c4c(sc3n2)CCCC4)n1`, for which the result was inactive.
For `Cc1ccc(-c2nnn(CC(=O)Nc3ccccc3-c3ccccc3)n2)c(-n2cnnn2)c1`, the result was inactive.
With `c1ccc(COc2cccc(CN3CCN(c4ccccn4)CC3)c2)cc1` the entry was “inactive”; with `Cc1cc(C(C)c2ccccc2)c(O)c(CN2CCOCC2)c1C` (centres undefined), “inactive”.
With `N#Cc1ccc(COC(=O)c2ccc3c(=O)[nH]c(CN4CCOCC4)nc3c2)cc1`, the call was inactive.
On to `O=c1[nH]c(CN2CCCCC2)nc2ccccc12`, for which the compound was called inactive.
With `CC1C(C#N)=C(N)OC2=C1C(=O)CCC2` (centres undefined) the entry was “inactive”.
`COc1ccc(C2C(C#N)=C(N)OC3=C2C(=O)CCC3)cc1Cn1cc([N+](=O)[O-])cn1` (centres undefined): the call was inactive.
`CCN(CC)CCCn1c(=S)[nH]c2cc(OC)c(OC)cc2c1=O`: the call was inactive.
With `Cn1c(CO)cnc1SCc1ccc([N+](=O)[O-])cc1`, the compound was classed as inactive.
With `COc1ccccc1Nc1nc(-c2c(C)[nH]c3ccccc23)cs1` the entry was “inactive”.
With `CCc1ccc(OCC(=O)Nc2ccc(-c3cc4ccccc4oc3=O)c(OC)c2)cc1`, the result was inactive.
As to `COc1ccc2oc(=O)cc(C)c2c1`, the result was inactive.
Consider `COc1ccc(S(=O)(=O)n2ccc(-c3ccc(OCCN(C)c4ccccn4)cc3)n2)cc1`, for which the outcome was inactive.
In the case of `NNC(=S)Nc1ccc(Cl)cc1`, the compound was called inactive.
As to `OCCNc1ccc(Cl)cc1`, the call was inactive.
Consider `Cc1ccc(S(=O)(=O)NC2c3cccc4cccc(c34)C2Sc2n[nH]c(N)n2)cc1` (centres undefined), for which the compound was called inactive.
Turning to `Brc1ccc(-c2cnc3n2CCCC3)cc1`, the result was inactive.
As for `CCCNC1=C(C)C(=O)C2=C(C1=O)C(COC(N)=O)[C@]1(OC)C3NC3CN21` (some centres undefined), the compound was classed as inactive.
`Cc1ccc(S(=O)(=O)c2c(N)n(NC(=O)c3ccco3)c3nc4ccccc4nc23)cc1`: the result was inactive.
On to `O=C(c1cnsn1)N1CCN(c2ccccc2)CC1`, for which the result was inactive.
With `COc1ccc(OC)c(C2C=C(C34CC5CC(CC(C5)C3)C4)NC(=S)N2)c1` (centres undefined) the entry was “inactive”; with `O=C(c1[nH]ncc1-c1ccc(Cl)cc1)C1CO1` (centres undefined), “inactive”; with `O=C(CSCc1cccc(CSCC(=O)Nc2ccc3ccccc3c2)n1)Nc1ccc2ccccc2c1`, “inactive”.
For `c1ccc(CSc2nnc(-c3ccncc3)o2)cc1`, the result was inactive.
With `C=CCNc1nnc(Cl)c2ccccc12` the entry was “inactive”; with `S=C(NCc1ccncc1)Nc1ccc(Cl)c(Cl)c1`, “inactive”.
Turning to `Cc1cc(-c2csc(NC(=O)c3ccccc3C(F)(F)F)n2)c(C)n1Cc1ccccc1`, the result was inactive.
Next, `Cc1ccc2[nH]c3c(NCc4ccco4)ncnc3c2c1`: “inactive”; `c1ccc(CNc2ncnc3ccccc23)cc1`: “inactive”; `Cc1ccc(-c2nc(NCc3cccnc3)c3ccccc3n2)cc1`: “inactive”.
With `c1ccc(CN2CCN(c3nc(NCc4ccco4)c4ccccc4n3)CC2)cc1` the entry was “inactive”; with `c1coc(CNc2ncnc3ccccc23)c1`, “inactive”; with `Cc1cccc(C(=O)NC(NCc2ccco2)C(Cl)(Cl)Cl)c1` (centres undefined), “inactive”.
Next, `Oc1ccccc1Nc1nc(NCc2ccco2)c2ccccc2n1`: “inactive”; `c1ccc(CNc2nc(N3CCN(Cc4ccccc4)CC3)nc3ccccc23)cc1`: “inactive”.
Take `O=C(c1ccccc1)N1CCN(c2ccc([N+](=O)[O-])c(NCc3ccco3)c2)CC1`: the result was inactive.
With `C/C(=N/NC(=O)Cc1cccn1C)c1ccccc1`, the outcome was inactive.
Take `COc1ccc(NC(=O)CCNS(=O)(=O)c2ccc3c(c2)CCC(=O)N3)cc1`: the compound was classed as inactive.
Take `O=C(Nc1nccs1)c1cc(-c2ccco2)nc2ccccc12`: the outcome was inactive.
With `Cc1cn([C@H]2C[C@H](N=[N+]=[N-])[C@@H](CO)O2)c(=O)[nH]c1=O`, the outcome was inactive.
On to `COc1cccc(-c2nnc3sc(-c4ccc(C)cc4)nn23)c1`, for which the call was inactive.
For the compound `CN(CC(=O)N1CCN(c2ccccn2)CC1)S(=O)(=O)c1ccc2ccccc2c1`, the outcome was inactive.
With `Cn1nnnc1SCC(=O)NC1CCCCC1` the entry was “inactive”; with `Nc1nnc(SCc2ccc(F)cc2Cl)s1`, “inactive”; with `Cn1c(C(O)c2ccc(Br)cc2)nc(Cl)c1Cl` (centres undefined), “inactive”.
In the case of `CCC1C2CN(C(C)=O)CC=C2C(C#N)=C(N)C1(C#N)C#N` (centres undefined), the compound was classed as inactive.
For `Clc1ccc(-n2ncc3c(NCc4cccs4)ncnc32)cc1`, the compound was called inactive.
Take `CCn1c(Cc2ccccc2)nnc1SCC(=O)Nc1nc(C)c(C)s1`: the result was inactive.
`Nc1ccc2oc3ccccc3c2c1`: the result was inactive.
As to `CCOc1cc(C2C(C(=O)OC)=C(C)N=C3SCCC(=O)N32)ccc1OC(C)=O` (centres undefined), the call was inactive.
For the compound `CCCn1c(/N=C/c2ccc3c(c2)OCO3)nc2ccccc21`, the result was inactive.
On to `Cc1ccc(NS(=O)(=O)c2ccccc2)c2c1CC(C)(C)O2`, for which the result was inactive.
As for `COc1ccc(NC(=O)C(Sc2nnc(-c3ccncc3)n2-c2ccccc2C)c2ccccc2)cc1Cl` (centres undefined), the call was inactive.
As to `CC(=O)Cn1cnc2sc(-c3ccccc3)cc2c1=O`, the compound was called inactive.
`C/C(=N\Nc1nc2ccccc2[nH]1)c1ccc(Cl)s1`: the compound was called inactive.
`C/C(=N\Nc1nc2ccccc2[nH]1)c1cccs1`: the outcome was inactive.
`O=S(=O)(c1ccc(N2CCCC2c2nc3ccccc3s2)nc1)N1CCOCC1` (centres undefined): the call was inactive.
With `O=C(/C=C/c1cccs1)N1CCN(Cc2ccc3c(c2)OCO3)CC1`, the outcome was inactive.
Next, `CC(C)(C)NS(=O)(=O)c1ccc(CCC(=O)N2CCOCC2)cc1`: “inactive”; `Cc1cc(C(=O)CSc2nnnn2C)c(C)n1-c1ccc2c(c1)OCCO2`: “inactive”; `COC(=O)c1c(C)oc2ccc(NS(=O)(=O)c3cccs3)cc12`: “inactive”.
Next, `Cc1cc(N/N=C/c2cccc(Cl)c2)nc(NCc2ccccc2)n1`: “inactive”.
With `C(=N\N1CCN(Cc2ccccc2)CC1)/c1cccnc1` the entry was “inactive”; with `O=C(Nc1cccc(Cl)c1)C1C2CCC3C(CCC21)C3(Cl)Cl` (centres undefined), “inactive”.
For the compound `O=C1CC(c2ccccc2)n2ncnc2N1` (centres undefined), the call was inactive.
For `O=C(NC(NC(=S)Nc1ccc(Cl)cc1)C(Cl)(Cl)Cl)c1ccco1` (centres undefined), the compound was classed as inactive.
Regarding `Cc1onc(-c2ccccc2)c1C(=O)NC(=S)NNC(=O)c1ccc(O)cc1O`, the outcome was inactive.
On to `FC(F)Oc1ccc(NC(=S)NCc2nc3ccccc3[nH]2)cc1`, for which the result was inactive.
With `CCn1c(N)[n+](CC(=O)Nc2ccc(SC(F)F)cc2)c2ccccc21` the entry was “inactive”.
With `Cc1ccc2[nH]c3c(NCc4ccccc4)ncnc3c2c1`, the compound was called inactive.
With `COC(=O)N1CCN(c2ccc(Cl)c(Cl)c2)CC1`, the compound was classed as inactive.
Regarding `Brc1ccc2nc3c(n2c1)CCCC3`, the outcome was inactive.
Turning to `CC(=O)Nc1ccc(C(=O)Nc2nc(-c3cc(C)n(Cc4ccccc4)c3C)cs2)cc1`, the result was inactive.
Regarding `Cc1ccccc1Nc1nc(-c2sc(NC(=O)c3cccc(Cl)c3)nc2C)cs1`, the compound was classed as inactive.
With `CC(C)Cc1oc(C(=O)O)cc1CN`, the compound was classed as inactive.
With `Nc1nc(C2CCCCC2)cs1` the entry was “inactive”; with `CCN(CC(=O)Nc1ccc(N2CCOCC2)cc1)Cc1nc2ccccc2c(=O)[nH]1`, “inactive”; with `COc1ccc(OC)c(/C=N/NC(=O)c2cc3c(OC)c(OC)ccc3[nH]2)c1`, “inactive”.
As for `COc1ccc(OC)c(/C=N/NC(=O)Cc2nc3ccccc3[nH]2)c1`, the call was inactive.
Regarding `C#CCOc1c(Cl)cc(/C=N/O)cc1OC`, the result was inactive.
Turning to `Cc1nn(-c2ncc(C(F)(F)F)cc2Cl)c(=O)n1-c1cccc(Cl)c1`, the compound was called inactive.
In the case of `Cc1ccc(C)n1-c1cccc(N)c1`, the compound was called inactive.
Next, `O=S1(=O)CC(O)C(Nc2ccccc2Cl)C1` (centres undefined): “inactive”; `COc1ccccc1NC(=O)Cn1nnc(-c2ccccc2NC(=O)c2cccs2)n1`: “inactive”.
With `CCN(CC)S(=O)(=O)c1cccc(NC(=O)Nc2cccc(C(F)(F)F)c2)c1` the entry was “inactive”.
Next, `Fc1cc(Br)ccc1NC(=S)Nc1ccccc1`: “inactive”; `COC(=O)Cc1ccc(NC(=S)N2CCN(c3ccc(F)cc3)CC2)cc1`: “inactive”.
In the case of `O=S(=O)(Nc1ccc2ccccc2c1)c1ccccc1`, the compound was called inactive.
As to `Cc1scc(C(=O)O)c1-c1c(C(=O)O)csc1C`, the compound was classed as inactive.
With `O=C(c1ccccc1)c1nc2ccccc2n(CCCn2c(=O)c(C(=O)c3ccccc3)nc3ccccc32)c1=O` the entry was “inactive”.
For `CCCn1c(NCc2c[nH]c3ccccc23)nc2ccccc21`, the call was inactive.
As to `CCC(C)N1C(=O)/C(=C/c2ccc3c(c2)CCN3CCCCl)C(=O)NC1=S` (centres undefined), the outcome was inactive.
Take `COc1ccc(-n2c(=O)c3ccccc3n(CC(=O)Nc3cc(C)on3)c2=O)cc1OC`: the compound was called inactive.
As to `CCn1c2ccccc2c2cc(NC(=O)COc3ccccc3)ccc21`, the compound was called inactive.
Turning to `CCCSc1nc(N2CCCC2)c2c(c1C#N)CC(C)(C)OC2`, the compound was called inactive.
As to `c1nc(N2CCC3(CC2)OCCO3)c2c3c(sc2n1)CCCC3`, the compound was classed as inactive.
On to `C=CCc1ccccc1OCC(O)CN1CCN(CCN2C(=O)c3cccc4cccc(c34)C2=O)CC1` (centres undefined), for which the compound was called inactive.
Take `COc1ccc([N+](=O)[O-])cc1N(CC(O)Cn1nnc2ccccc21)S(=O)(=O)c1ccc(C)cc1` (centres undefined): the result was inactive.
As for `Cc1ccc(/C(O)=C2\C(=O)C(=O)N(CC(C)O)C2c2cccc(F)c2)cc1` (centres undefined), the outcome was inactive.
On to `COc1ccc(C2CC(c3ccccc3)=NN2C(=O)COC(=O)c2cccnc2)cc1` (centres undefined), for which the compound was called inactive.
Next, `CCOC(=O)/C=C1\SCC(=O)N1CC(=O)NC1CCCCC1`: “inactive”; `COC(=O)c1ccc2c(=O)n(CCN3CCOCC3)c(SCC(=O)C(C)(C)C)nc2c1`: “inactive”; `Cc1nn(-c2ccccc2)c(N2CCCC2)c1/C=N/Nc1ccc(S(N)(=O)=O)cc1[N+](=O)[O-]`: “inactive”.
